Test results taken from PubChem BioAssay (NCATS).
Results filed as inconclusive are left out. Entries that show only a call come without a potency. Calls of active or inactive are those of the source. Calls follow the shape of the dose curve; as a rule, active = well fitted inhibition curve with a large enough effect; inconclusive = small, poorly fitted or top-dose-only effect; inactive = no such curve, though single readings can be large or run the other way.

molecular target: N-terminal Xaa-Pro-Lys N-methyltransferase 1 (Homo sapiens) (UniProt Q9BV86); assay: qHTS Assay for Inhibitors of N-terminal methyltransferase 1 (NTMT1): LOPAC validation of the NTMT1 SAHH-coupled ThioGlo3 Assay (AID 1347143); conditions: recombinant NTMT1, SAHH-coupled ThioGlo3 fluorescence; series mostly up to 114 µM;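 also: SAH from peptide methylation measured as thiol fluorescence via SAHH coupling and ThioGlo3; nearly all actives have a fitted effect of over 70% in size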
Sequence (Q9BV86 whole entry, looked up): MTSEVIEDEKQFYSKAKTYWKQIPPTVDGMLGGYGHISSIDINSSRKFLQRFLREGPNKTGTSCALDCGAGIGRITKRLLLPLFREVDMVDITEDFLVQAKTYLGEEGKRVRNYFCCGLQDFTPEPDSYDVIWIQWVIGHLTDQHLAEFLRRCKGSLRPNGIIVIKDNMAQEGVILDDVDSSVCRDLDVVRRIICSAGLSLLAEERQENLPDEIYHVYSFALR
Summary of the method: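 NTMT1 125nM + cpds (various conc.), 1 min RT; add SAM 100uM/SAHH 10uM/ThioGlo3 15uM (addition mix). SAHH-coupled thiol detection, Ex340/Em450, t0 and 30 min RT; signal normalized to background. LOPAC 1280-cpd pilot.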
Potency is read from the fitted curve at half-maximal effect.

Which Potency does the source give for NC(CO)C(=O)NNCc1ccc(O)c(O)c1O (configuration not stated) here?
The Potency was 8.91 µM (active).

How did the Potency turn out when CN(C)CCOC(c1ccccc1)c1ccccc1 was run?
The Potency was “inactive”.

How did the Potency turn out when NCCS(=O)(=O)O was run?
Its Potency is “inactive”.

For CCN1CCCC1CNC(=O)c1cc(S(=O)(=O)CC)c(N)cc1OC (configuration not stated), which Potency is on record?
The Potency was “inactive”.

Which Potency does the source give for CC(C)(Oc1ccc(C2CC2(Cl)Cl)cc1)C(=O)O (configuration not stated) here?
The Potency was “inactive”.

Which Potency does the source give for CC12CC3CC(C)(C1)CC(N)(C3)C2 here?
The Potency was “inactive”.

COc1ccc(CCN(C)CCCC(C#N)(c2ccc(OC)c(OC)c2)C(C)C)cc1OC (configuration not stated) was tested. Which Potency did it give?
Its Potency is “inactive”.

With Nc1nnc(-c2cccc(Cl)c2Cl)c(N)n1 as the compound, how does the Potency read?
Its Potency is “inactive”.

Nc1nc2c(ncn2COC(CO)CO)c(=O)[nH]1 was tested. Which Potency did it give?
Its Potency is “inactive”.

For COc1nc(C)nc(Cl)c1NC1=NCCN1, which Potency is on record?
Its Potency is “inactive”.

CN(C)c1nc(N(C)C)nc(N(C)C)n1 was tested. Which Potency did it give?
The Potency was “inactive”.

Which Potency does the source give for CN(C)C(=O)C(CCN1CCC(O)(c2ccc(Cl)cc2)CC1)(c1ccccc1)c1ccccc1 here?
The Potency was “inactive”.

How did the Potency turn out when O=c1[nH]cc(F)c(=O)[nH]1 was run?
Its Potency is “inactive”.

For COc1ccc2c(c1)c(CC(=O)O)c(C)n2C(=O)c1ccc(Cl)cc1, which Potency is on record?
Its Potency is “inactive”.

For NCCc1cnc[nH]1, which Potency is on record?
Its Potency is “inactive”.

Which Potency does the source give for COc1cc2nc(N(C)CCCNC(=O)C3CCCO3)nc(N)c2cc1OC (configuration not stated) here?
Its Potency is 39.8 µM (active).

Which Potency does the source give for CN1C2CCC1CC(OC(=O)C(CO)c1ccccc1)C2 (configuration not stated) here?
Its Potency is “inactive”.

With CC(C(=O)O)c1cccc(C(=O)c2ccccc2)c1 (configuration not stated) as the compound, how does the Potency read?
Its Potency is “inactive”.

How did the Potency turn out when O=C1N(c2ccccc2)c2ccccc2C1(Cc1ccncc1)Cc1ccncc1 was run?
The Potency was “inactive”.

O=C(C1CCCCC1)N1CC(=O)N2CCc3ccccc3C2C1 (configuration not stated) was tested. Which Potency did it give?
The Potency was “inactive”.

NCCCCCC(=O)O was tested. Which Potency did it give?
Its Potency is “inactive”.

How did the Potency turn out when NC(=O)OCC(COC(N)=O)c1ccccc1 was run?
Its Potency is “inactive”.
